This is a sample that favours compounds with a hit; in the whole collection about 12% have one here.
HP1b binding inh = HTS for Inhibitors of HP1-beta Chromodomain Interactions with Methylated Histone Tails | Chromobox protein homolog 1 (Homo sapiens), P83916 | AlphaScreen HP1-beta / biotin-H3K9me3 peptide binding | Potency, µM (titrated, usually from 114 µM), usual class: inhibitors | 390,000 compounds, 0.56% hits; further: nearly all actives have a fitted effect of over 70% in size
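AlphaScreen: HP1-beta (50 nM) preformed 30 min with biotin-H3(1-18)K9me3 peptide (50 nM) in PBS pH 7.4, 0.01% Tween-20. Compound added for 30 min at RT, then streptavidin donor/nickel chelate acceptor beads (10 ug/mL) for 30 min.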
G9a block = qHTS Assay for Inhibitors of Histone Lysine Methyltransferase G9a. Histone-lysine N-methyltransferase EHMT2 (Homo sapiens), Q96KQ7. G9a H3K9 monomethylation, AlphaScreen, 2 h. Potency, µM (doses to about 102 µM), hits mostly inhibitors. 350,000 compounds, 8.8% hits. AID 504332, 2011; further: nearly all actives have a fitted effect of over 75% in size
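Enzyme 20 nM + cpd, 15 min RT; add b-H3K9 pep 500 nM / SAM 20 uM; 2 h RT; anti-H3K9me1 Ab 0.5 ug/mL + SA donor / anti-rabbit acceptor beads 20 ug/mL each, 10 min; AlphaScreen read.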
JMJD2A Tudor inh = qHTS Assay for Inhibitors of JMJD2A-Tudor Domain; Lysine-specific demethylase 4A (Homo sapiens), O75164; AlphaScreen JMJD2A-Tudor / H3K4me3 peptide binding; AID 504339, 2011; Potency, µM (doses to about 114 µM), hits mostly inhibitors; 390,000 compounds, 4.4% hits; further: nearly all actives have a fitted effect of over 50% in size
BAZ2B inh = qHTS Assay for Inhibitors of BAZ2B | Potency, µM (doses to about 114 µM), actives largely listed as inhibitors | AlphaScreen BAZ2B-H3K14Ac peptide displacement | AID 504333, 2011 | 360,000 compounds, 4.4% hits; further: nearly all actives have a fitted effect of over 60% in size
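In this displacement format the biotinylated H3(5-23) peptide acetylated at Lys14 serves as ligand at 50 nM, with BAZ2B at 50 nM in PBS pH 7.4 containing 0.01% Tween-20. Donor and acceptor beads are 10 ug/mL final.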
Sfp PPTase inh = qHTS Assay for Inhibitors of Bacillus subtilis Sfp phosphopantetheinyl transferase (PPTase); 4'-phosphopantetheinyl transferase ffp (Bacillus subtilis), Q9F4F7; Biochemical Sfp PPTase activity, qHTS; Potency, µM, actives largely listed as inhibitors; 310,000 compounds, 3.5% hits; AID 1490, 2009;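 further: the enzyme is Sfp with the accession as filed and its product quenches rhodamine fluorescence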
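Step 1, compound plus 15 nM Sfp-PPTase, 15 min, room temperature. Step 2, add rhodamine-CoA (5 uM) and BHQ-2-YbbR (12.5 uM). Step 3, read 525/598 nm fluorescence at 0 and 30 min.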
Numbers stand for hits; – = inactive; ? = inconclusive; · = no result shown; ! = repeats disagree; [ ] = another dose, or the depositor's remark. The call rests on the fitted dose curve; in most records, active means well fitted curve in the direction sought with a large enough effect; inconclusive means small, poorly fitted or top-dose-only effect, or another doubt; inactive means no such curve, though single readings can be large; an effect the other way counts as inactive or inconclusive.

SMILES | HP1b binding inh | G9a block | JMJD2A Tudor inh | BAZ2B inh | Sfp PPTase inh
COc1ccc(CCN2C(=O)/C(=C\c3ccco3)SC2=S)cc1OC | – | 45µM | – | 8.9µM | 18µM
O=C(Nc1cccc(C(=O)Nc2ccc(S(=O)(=O)O)c3cc(S(=O)(=O)O)cc(S(=O)(=O)O)c23)c1)Nc1cccc(C(=O)Nc2ccc(S(=O)(=O)O)c3cc(S(=O)(=O)O)cc(S(=O)(=O)O)c23)c1 | · | 0.6µM | · | · | 45µM!
CC(=O)Nc1ccc(NC(=O)C2CC(=O)N(Cc3ccccc3)C2)cc1 (centres undefined) | – | – | – | – | –
CCN1CCC[C@H]1CNC(=O)c1cc(S(N)(=O)=O)ccc1OC | · | – | · | – | –
CCOCCn1c(CN2CCC(C)CC2)nc2c1c(=O)n(C)c(=O)n2C | · | ? | · | – | –
O=C(COc1ccccc1)N1CCN(C(=O)c2ccc([N+](=O)[O-])cc2)CC1 | – | · | – | – | –
CSCC(=O)N1CCC(n2nccc2NC(=O)CCCc2ccccc2)CC1 | – | – | – | – | –
CN1OC(CC(=O)O)N(c2ccc(Cl)cc2)C1=O (centres undefined) | – | – | – | – | –
CC(=O)n1cc(/C=N/NC(=O)c2ccc([N+](=O)[O-])cc2)c2ccccc21 | – | – | – | – | –
Cc1nnc(N2CCCC(C(=O)NCc3ccccc3)C2)c2nn(-c3ccccc3)c(C)c12 (centres undefined) | – | – | – | – | ·
CSCC[C@H](NC(=O)c1ccc2ccccc2c1)C(=O)N1CCC2(CC1)NCCc1[nH]cnc12 | – | 45µM | ? | ? | –
CCCCCn1c(CN2CC(C)OC(C)C2)nc2c1c(=O)n(C)c(=O)n2C (centres undefined) | – | 39.8µM | – | – | –
COC(=O)Cn1nc(-c2ccccc2)c2ccccc2c1=O | – | –[12.7 µM] | – | – | –
Cc1ccc(NC(=O)c2cnc3ccccc3n2)cc1C | – | – | – | – | –
C#CCSc1nnnn1-c1ccc(OCC)cc1 | – | 50µM | – | – | –
N#Cc1c(N)sc(=S)c2c1CCN(Cc1ccccc1)C2 | · | ? | · | 79.4µM | 3.55µM
O=C1CC(c2ccco2)Sc2nc3ccccc3n21 (centres undefined) | – | 44.7µM | 79.4µM | – | ?
O=C(COC(=O)c1ccccn1)Nc1nc(-c2cccc([N+](=O)[O-])c2)cs1 | – | – | – | 56µM | –
CCOC(=O)C1=C(C)N(C)C(=O)NC1c1cc2c(cc1Br)OCO2 (centres undefined) | – | – | – | – | –
Cc1cc(NC(=S)NC(=O)c2ccco2)c2ccccc2n1 | – | ? | ? | – | 28.2µM
Cc1ccc(NC(=O)CSC(C)C(=O)NCCc2ccccn2)cc1 (centres undefined) | – | – | – | – | –
Cc1ccc([C@@H]2[C@@H]3C(=O)N(C)C(=O)[C@@H]3[C@]3(Cc4ccccc4)C(=O)N(CCO)CC(=O)N23)o1 | – | – | – | – | –
CCOC(=O)C(=CNNc1ccccc1)C(=O)OCC | – | 2µM | 79µM | ? | ?
COc1ccc2nc(N3CCC(C)CC3)c(C#N)cc2c1 | – | – | – | – | 39.8µM
O=C1C2CCCN2C(c2ccccc2)N1c1nccs1 (centres undefined) | – | ? | ? | ? | 50µM
SMILES | HP1b binding inh | G9a block | JMJD2A Tudor inh | BAZ2B inh | Sfp PPTase inh
COc1ccc(N2CCN(C(=O)CCC(=O)N3CC(C)Oc4ccc(C)cc43)CC2)cc1 (centres undefined) | – | 44.7µM | ? | 39.8µM | –
O=C1CCN(Cc2ccccc2)CCN1CCSc1ccccc1 | – | – | – | – | –
Cc1c(C(=O)N/N=C/c2ccc(N3CCOCC3)cc2)nc2ccccn12 | – | – | – | – | –
Cc1nc2ncccn2c1-c1csc(Nc2ccccc2)n1 | – | 25µM | ? | – | 56µM
CCN1/C(=C2\C(=O)N(C)C(=S)N2C)C=Cc2cc(OC)ccc21 | ? | 7.9µM | ? | 56µM | 50µM
O=C(/C=C/c1cccs1)Nc1ccc(N2CCOCC2)c(S(=O)(=O)Nc2ccccc2Cl)c1 | – | ? | – | – | –
COCCCn1c(C)csc1=Nc1cccnc1 | – | – | – | – | –
O=C(NCCc1c[nH]c2ccccc12)c1ccc(S(=O)(=O)NCc2ccco2)cc1 | ? | – | – | ? | –
CCOc1cccc(N2C(=O)CC(N3CCN(c4ccc(S(=O)(=O)CC)cc4)CC3)C2=O)c1 (centres undefined) | – | ? | – | – | –

Compound activity: PubChem BioAssay, National Center for Advancing Translational Sciences (NCATS)
